# Source: PubChem BioAssay AID686978 (National Center for Advancing Translational Sciences (NCATS), 2013)
# Where “and” joins values, the source holds several entries; their conditions need not be identical. Identical values can stand only once. About 64,000 (15%) of roughly 420,000 compounds were called active. Another 27% or so got no clear call; they are omitted. Calls come from the whole dose curve; as a rule, active = well fitted inhibition curve with a large enough effect; inconclusive = small, poorly fitted or top-dose-only effect; inactive = flat fitted curve, though single readings scatter. Only a sample is shown. The source holds several records for some structures; these can differ, active in one and inactive in another.
# Experiment: qHTS for Inhibitors of human tyrosyl-DNA phosphodiesterase 1 (TDP1): qHTS in cells in absence of CPT; note: nearly all actives have a fitted effect of over 55% in size
# Settings: DT40 Tdp1-/- hTDP1 cells, no CPT, ATP luminescence, 48 h; activity change, negative = growth inhibition: at 46.2 µM (top of the series)
# Summary of the method: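 Cells were dispensed at 400 per well, compounds added by pin tool, plates incubated ≥48 hr at 37 °C, then CellTiter-Glo added for 30 min at room temperature before luminescence reading. Line: DT40 Tdp1-/- complemented with hTDP1; camptothecin omitted.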
# % is set by controls: 0 for no effect and ±100 for the full control effect; potency is the fitted concentration of half-maximal effect.
Compound,"activity change, negative = growth inhibition",Potency
Cc1cc(C)c(C#N)c(SCc2[nH]nc3c2C(c2ccccc2)C(C#N)=C(N)O3)n1 (stereo unspecified),-2.46% (inactive),–
Cn1nnnc1SCC(=O)N1CCN(Cc2ccccc2)CC1,-18.7% (inactive),–
CSc1c(SCc2ccccc2)cnn(Cc2ccccc2)c1=O,-12.4% (inactive),–
O=C(c1cc(=O)c2ccccc2o1)N1CCN(c2ccccc2)CC1,13.6% (inactive),–
COc1ccc(NC(=O)C(Br)C(C)C)cc1 (stereo unspecified),-12.5% (inactive),–
COc1ccc(/C=N/NC(=O)c2cc(-c3cccc(C)c3)nc3ccccc23)cc1O,–,2.31 µM (active)
COc1ccc(NC(=O)CCNS(=O)(=O)c2ccc3c(c2)c(=O)n(C)c(=O)n3C)cc1OC,-28% (inactive),–
CC(C)(C)CC(=O)Nc1nnc(SCC(=O)NCc2cccs2)s1,-21.9% (inactive),–
O=C(O)c1ccccc1-c1ccccc1C(=O)NCc1cccnc1,-1.27% (inactive),–
O=C(c1cccs1)n1nc(NCc2ccccc2)nc1NCc1ccccc1,-25.3% (inactive),–
COC(=O)Cn1c2ccc(C)cc2c2nc(C)sc21,-12.8% (inactive),–
Cc1ccc(N2C(=O)c3ccccc3C2(O)c2ncc[nH]2)cc1 (stereo unspecified),-4.39% (inactive),–
CCCC1OC23CCCCC2C(C#N)(C#N)C1(C#N)C(=N)O3 (stereo unspecified),–,5.8 µM (active)
CC(C)C[C@H]1CN=C(Nc2ccccc2)N1CC1CCCCC1,–,16.4 µM (active)
COc1cccc(CN2CCC3(CC2)c2ccccc2[C@@H](NC(=O)c2ccccc2OC)[C@@H]3O)c1,–,16.4 µM (active)
CC(C)C[C@H](NC(=O)Nc1cccc(C(F)(F)F)c1)C(=O)O,5.13% (inactive),–
C=CCn1cnc2scc(-c3ccccc3)c2c1=O,-17.8% (inactive),–
CC(C)NC(=O)N1CC[C@@]2(CCCN(C(=O)c3ccco3)C2)C1,-4.55% (inactive),–
Cc1nnsc1C(=O)NCc1c(F)cccc1Cl,-7.8% (inactive),–
CCOc1cc(C(=O)OCC(=O)Nc2cccc(C)c2)ccc1OCC(=O)N1CCOCC1,23.9% (inactive),–
CN(CCOc1ccccc1)Cc1nc2cc(Cl)ccc2c(=O)[nH]1,0.203% (inactive),–
CCn1c(COc2cccc(OC)c2)nnc1SCC(=O)N1CCOCC1,11.3% (inactive),–
Cc1ccccc1CN1CCN(C(=O)c2cccc(F)c2)CC1,-24.2% (inactive),–
Cc1ccc(S(=O)(=O)N2[C@@H](c3cccc(Cl)c3)C(C(=O)O)=CC[C@H]2c2ccc(Cl)c(Cl)c2)cc1,-23.6% (inactive),–

Compound,"activity change, negative = growth inhibition",Potency
COCCNC(=S)N1CCN(C)CC1,23.5% (inactive),–
Fc1ccc(-c2nnc(CSc3nnc(-c4ccc5c(c4)OCO5)o3)o2)cc1,0.842% (inactive),–
COc1ccc(Br)cc1/C=N/Nc1ccc(Cl)c(C(=O)O)c1,-11.1% (inactive),–
O=C1CCC(=O)N1CCOP1(=O)COc2ccccc2OC1,-3.6% (inactive),–
CN1CCCCCC1C(=O)NCCN1Cc2ccccc2OC(c2ccsc2)C1 (stereo unspecified),-4.19% (inactive),–
COc1cc(OC)cc(C(=O)Nc2cc3nn(-c4ccccc4)nc3cc2Cl)c1,–,16.4 µM (active)
CC(=O)O[C@H]1c2ccccc2-c2ccccc2[C@@H]1OC(C)=O,1.27% (inactive),–
Cc1cc(C)c2nc(NC(=O)c3ccc4c(c3)OCO4)sc2c1,-19.9% (inactive),–
CCCCOCCCNC(=O)C[C@@H]1C[C@@]2(C(=O)OC)CCCCC=C2N(CCC2=CCCCC2)C1=O,–,23.1 µM (active)
CC(=O)Nc1nc2ccccc2n1Cc1ccc(C)cc1,–,13 µM (active)
N#C/C(=C\c1ccc(O)c(O)c1)C(N)=O,–,inactive and 29.9 µM (active)
COc1ccc([N+](=O)[O-])cc1NC(=O)CC1SC(=Nc2cccc(C)c2C)N(/N=C(\C)c2ccc(C)cc2)C1=O (stereo unspecified),-1.02% (inactive),–
C=CCn1c2ccccc2c2nnc(SC(CC)C(=O)Nc3nc(C)c(C(=O)OCC)s3)nc21 (stereo unspecified),–,8.2 µM (active)
CC(=O)c1ccc(S(=O)(=O)Nc2ccc(-c3ccc4nncn4n3)cc2)cc1,13.5% (inactive),–
CCOc1ccccc1C(=O)NCCCn1ccnc1,-10.6% (inactive),–
CC(=O)c1c(C)[nH]c(C(=O)NCCCN2CCCC2)c1C,5.85% (inactive),–
COc1ccccc1C(=O)NCCC(=O)N(C)Cc1cccnc1,10% (inactive),–
Cc1ccc(S(=O)(=O)c2cn(Cc3ccccc3)c3cc(N4CCCC4)c(F)cc3c2=O)c(C)c1,–,9.2 µM (active)
COC(=O)C1=CO[C@@H](O[C@@H]2O[C@H](CO)[C@@H](O)[C@H](O)[C@H]2O)C2C1C[C@H](O)[C@@H]2C (stereo partly specified),-10.1% (inactive),–
CC(C)=CCN1CCC2(CCc3ccccc32)CC1,–,20.6 µM (active)
Cc1ccc(S(=O)(=O)c2c(N)n(C)c3nc4ccccc4nc23)cc1,–,13 µM (active)
Fc1ccccc1Cc1ccc(Cl)nn1,5.81% (inactive),–
N#CC1(NC(=O)COC(=O)CCN=C2NS(=O)(=O)c3ccccc32)CCCCC1,-0.411% (inactive),–
O=C(c1cccs1)N(Cc1cc2ccccc2[nH]c1=O)CC1CCCO1 (stereo unspecified),2.95% (inactive),–

Compound,"activity change, negative = growth inhibition",Potency
COCCCN(C(=O)CSCc1ccc(C)cc1)c1c(N)n(Cc2ccccc2)c(=O)[nH]c1=O,-1.36% (inactive),–
O=C(CCl)Nc1ccc(Sc2ccc(NC(=O)CCl)cc2)cc1,–,5.17 µM (active)
Cc1ccc(C(=O)COc2cccc(NC(=O)c3ccco3)c2)cc1,–,20.6 µM (active)
C=CCC[C@@H](CCCCC)OC(=O)/C=C/[C@@H](O)[C@H](O)C[C@H](O)CC=C,–,18.4 µM (active)
COc1ccc(NC(=O)c2ccc3oc(=O)c(S(=O)(=O)c4ccc(F)cc4)cc3c2)c(OC)c1,-18.6% (inactive),–
CCCCn1c(N)c(N(CC(C)C)C(=O)CN(C)S(=O)(=O)c2ccc(F)cc2)c(=O)[nH]c1=O,11.9% (inactive),–
COC(=O)c1ccc(NC(=O)CSc2nnc(C3CC3)n2C)cc1,-18.5% (inactive),–
CCc1cc(=O)oc2cc(C)cc(OCC(=O)N3CCC[C@@H]3C(=O)O)c12,-3.49% (inactive),–
Nc1nnc(SCC(=O)NC2CCCc3ccccc32)s1 (stereo unspecified),15.3% (inactive),–
Cc1ccc(S(=O)(=O)NCCCn2ccnc2)cc1C(=O)NC(C)C,-5.17% (inactive),–
CCOC(=O)N1CCN(C(=O)C[C@@H]2C[C@@]3(C(=O)OC)CCCCC=C3N(CCC3=CCCCC3)C2=O)CC1,–,16.4 µM (active)
COCCNC(=O)C1CCCN(Cc2ccccc2Cl)CC1 (stereo unspecified),-3.91% (inactive),–
C=CCSc1nc2c(c(=O)[nH]1)C(C(C)C)C(C#N)=C(N)O2 (stereo unspecified),-1.99% (inactive),–
CCCCn1nnnc1C(c1ccccc1)N1CCN(c2ccccc2OC)CC1 (stereo unspecified),–,20.6 µM (active)
Cc1ccc(F)c(S(=O)(=O)NC(=O)C2(C)CCN2C(=O)c2ccco2)c1 (stereo unspecified),-13.3% (inactive),–
CCSc1nnc(NC(=O)c2ccc(C)cc2)s1,-4.86% (inactive),–
COc1ccc(CCNC(=O)CSc2nc3[nH]ncc3c(=O)n2-c2cccc(C(F)(F)F)c2)cc1OC,-5.4% (inactive),–
CCCCOc1ccc(-c2ncc(C(=O)OCC)c(N)n2)cc1,-18.9% (inactive),–
COc1cc(C(=O)NNC(=O)CN2C(=O)NC3(CCCC3)C2=O)cc(OC)c1OC,4.78% (inactive),–
Cc1cc(S(=O)(=O)NCc2ccccn2)c(Cl)cc1Cl,-22.2% (inactive),–
Cc1ccc(S(=O)(=O)NC(=O)Nc2nc(-c3ccc(F)c(F)c3)cs2)cc1,-3.11% (inactive),–
Cc1cc(C)cc(Oc2nc3c(C)cccn3c(=O)c2/C=C(\C#N)C(=O)NC2CCS(=O)(=O)C2)c1 (stereo unspecified),–,13 µM (active)
CS(=O)(=O)N1CCc2nc(-c3ccccc3)sc2C1,2.11% (inactive),–
COc1cc2[nH]c(O)c(C=O)c2cc1OC,-9.43% (inactive),–

Compound,"activity change, negative = growth inhibition",Potency
C=C1C(=O)[C@]23C[C@H]1CCC2[C@@]1(C)C(C[C@@H]3O)[C@](C)(C(=O)O)CC[C@@H]1O (stereo partly specified),–,6.51 µM (active)
C[n+]1cc(-c2ccccc2)oc1-c1ccccc1,-10.1% (inactive),–
COCCN(CCOC)S(=O)(=O)c1ccc(/C(O)=C(\C#N)c2nc3ccccc3[nH]2)cc1,-28% (inactive),–
COc1ccc(N(C(=O)c2cccnc2)S(=O)(=O)c2ccc(OC)c(OC)c2)cc1,-21% (inactive),–
Cc1ccc(CNC(=O)CSc2c(C)cnc3c2c(=O)n(C)c(=O)n3C)cc1,-15.4% (inactive),–
Cc1cc(C)cc(NS(=O)(=O)c2ccc(F)cc2)c1,-29.8% (inactive),–
COc1ccccc1-c1ccnc(-n2ncc(C(=O)NCCc3ccncc3)c2C)n1,-3.85% (inactive),–
Cc1ccc(NC(=O)c2nc(S(=O)(=O)Cc3cccc(C)c3)ncc2Cl)cc1,–,0.651 µM (active)
COc1ccc(-n2c(-c3ccc(Cl)cc3)n[nH]c2=S)c(OC)c1,-3.08% (inactive),–
Cc1nn(-c2ccc(N3CCCCC3)nn2)c(C)c1CCC(=O)NCc1ccccc1F,-9.4% (inactive),–
CCOC(=O)N1CCN(C(=O)Cc2ccc(-n3c(=S)[nH]c4ccccc4c3=O)cc2)CC1,-15.2% (inactive),–
COc1ccc(OCC(=O)Nc2nnc(-c3ccco3)s2)cc1,-20.5% (inactive),–
COCCCNC(=O)CNC(=S)N(Cc1cc(OC)c(OC)c(OC)c1)C1CCCC1,7.92% (inactive),–
Cc1cc(NS(=O)(=O)c2ccc(NC(=O)c3cccc(OC(F)F)c3)cc2)nc(C)n1,-6.76% (inactive),–
Cc1cc(C)cc(NC(=O)CCCc2nc(-c3ccccc3Cl)no2)c1,-11.2% (inactive),–
O=C(OCCO)c1cc(Cl)c(C(=O)OCCO)cc1Cl,-2.72% (inactive),–
COc1ccnc(Oc2ccccc2)c1-c1ncn[nH]1,7.94% (inactive),–
Cc1cc(C(C)(C)C)oc1C(=O)N(CC(=O)NC1CCCC1)Cc1ccc(Cl)cc1,–,14.1 µM (active)
CSc1ccc(NC(=O)/C=C/C(=O)O)cc1,-18.4% (inactive),–
O=C(Nc1cccnc1)c1ccc2c(c1)OCO2,-29.5% (inactive),–
CCOc1ccc(C(=O)Nc2cc(Cl)ccc2-n2cncn2)cc1OC,6.08% (inactive),–
COCCn1c(C)cc(C(=O)COC(=O)CNC(=O)c2ccco2)c1C,0.941% (inactive),–
O=C(Nc1c2c(nn1-c1cccc(Cl)c1)CS(=O)(=O)C2)c1cccs1,13.2% (inactive),–
COc1ccccc1OCc1ccc(C(=O)N2CCN(C)CC2)o1,6.37% (inactive),–
